# Laboratory results as given in paper PMC4552634, “A New Set of Chemical Starting Points with Plasmodium falciparum Transmission-Blocking Potential for Antimalarial Drug Discovery” (PLoS ONE, 2015).
# Hit rate of the full screen: of about 13,000 compounds, about 3,200 (25%) showed an effect of 50% or more. Some of the results follow.
# Tested on: P. falciparum stage V gametocytes
# Parameters: BacTiter-Glo ATP luminescence viability of purified stage V gametocytes in 384-well plates, per cent inhibition versus DMSO
# Settings: 48 h, 5 µM; inhibitor
row,SMILES,% Inhibition [%]
1,CC1CCN(CC[C@H]2CCCN2S(=O)(=O)c2cccc(NC(=O)c3cc4ccccc4s3)c2)CC1 [TCMDC-141077],-68
2,CCOc1cc(C(=O)N[C@@H](Cc2ccccc2)[C@H](O)CNCc2cc(OC)cc(OC)c2)cc(N2CCCC2=O)c1 [TCMDC-134571],-29.57
3,CS(=O)(=O)CCCNCc1ccc(-c2cc3c(Nc4ccc(OCc5ccccc5)cc4)ncnc3cn2)o1 [TCMDC-138081],11.38
4,Cc1cccc2nc(-c3ccc(-c4ccc(CN5CCOCC5)cc4)cc3)[nH]c12.O=C(O)C(F)(F)F [TCMDC-133825],20.49
5,Cc1ccc2c(OCCN3CCC(Cc4ccc5c(c4)NC(=O)CO5)CC3)cc(F)cc2n1 [TCMDC-141356],22.38
6,O=S(=O)(NCCN1CCCC1)c1cccc(-c2ccc(CNC3Cc4ccccc4C3)cc2)c1 [TCMDC-132241],96.68
7,CCCc1ccc(NC(=O)c2cccc(CN3CCCN(Cc4cccc(C#N)c4)CC3)c2)cc1 [TCMDC-135977],-19.91
8,CC(C)n1ncc2c3c(N)nc(N)nc3ccc21 [TCMDC-137866],12.93
9,O=C(NCCN1CCCC1)c1cccc(-c2ccc(-c3nc4ccc(C(F)(F)F)cc4[nH]3)cc2)c1 [TCMDC-132322],-42.59
10,CCn1c(CN2CCC(C)CC2)nc2cc(NC(=O)c3cccs3)ccc21 [TCMDC-124730],-26.92
11,O=C(Nc1cccc(-c2nn3ccccc3c2-c2ccnc(Nc3cccc(F)c3)n2)c1)c1c(F)ccc(F)c1F [TCMDC-135844],-56.6
12,COc1cc2c(cc1O)[C@@H]1[C@H](O)[C@@H](O)C=C3CCN(C2)[C@H]31 [TCMDC-132036],63.23
13,CCc1cn2c3c(cc(C(=O)N[C@@H](Cc4ccccc4)[C@H](O)CNCCOC)cc13)N(C)S(=O)(=O)CC2 [TCMDC-135799],12.82
14,CCOc1cccc(C2c3c(oc4ccccc4c3=O)C(=O)N2CCN(CC)CC)c1 (stereo not drawn) [TCMDC-124476],-6.195
15,Cc1nc(C)c(CC(=O)Nc2cccc(-c3cccc(-c4nc5c(C)cccc5[nH]4)c3)c2)s1 [TCMDC-136997],6.613
16,Cc1cccc2nc(-c3cccc(-c4ccc(CNCCc5ccncc5)cc4)c3)[nH]c12.O=C(O)C(F)(F)F [TCMDC-132846],-3.628
17,C=CCc1cc(Cc2cnc(N)nc2N)c2ccc(C)nc2c1OC [TCMDC-137891],-15.21
18,Cc1sc(C)c(CNCCCNc2cc(=O)c3ccccc3[nH]2)c1Br [TCMDC-140765],-54.98
19,Clc1cc(Cl)c2cc(CN[C@H]3CCC[C@@H]3CNc3nc4ccccc4[nH]3)[nH]c2c1 [TCMDC-139878],63.13
20,COc1ccc2cc(C(C)NC3CCN(c4cccc(NC(=O)c5ccncc5)c4)CC3)ccc2c1 (stereo not drawn) [TCMDC-124668],-18.92
21,CCNc1cc(C)nc(Nc2ccc(NC(=O)c3ccccc3Br)cc2)n1 [TCMDC-124985],22.04

row,SMILES,% Inhibition [%]
1,O=C(c1ccc(-c2ccc(-c3nc4ccccc4[nH]3)s2)cc1)N1CCCCC1CN1CCC(O)C1 (stereo not drawn) [TCMDC-132341],-18.79
2,CCNc1cc(C(=O)N[C@@H](Cc2ccccc2)[C@H](O)CNC(CC)c2cccc(Cl)c2)cc(N2CCCCS2(=O)=O)c1 (stereo partly drawn) [TCMDC-135221],3.057
3,COc1cc(F)c2ncc(Cl)c([C@@H](O)CN3CCC(NCc4ccc5c(n4)NC(=O)CO5)CC3)c2c1 [TCMDC-135488],20.51
4,CS(=O)(=O)Cc1ccc(Nc2nccc(-c3c(-c4cccc(NC(=O)c5c(F)cccc5F)c4)nn4ccccc34)n2)cc1 [TCMDC-135669],-24.51
5,NC(N)=NC(=O)Nc1cc(F)c(Cl)c(Cl)c1 [TCMDC-137462],6.486
6,Cc1ccccc1CNc1noc(-c2c(F)cccc2Cl)n1 [TCMDC-133373],21.36
7,Cc1cc(-c2cccc3c(NC(=O)N4CCc5cc6nccc(N7CCN8CCC[C@H]8C7)c6cc54)cccc23)cc(C)n1 [TCMDC-139794],-14.58
8,CN(C)CCOc1cc(NC(=O)Nc2cccc([N+](=O)[O-])c2)ccc1I [TCMDC-139158],11.15
9,NS(=O)(=O)c1cccc(-c2ccc3nccc(-c4cccc(S(N)(=O)=O)c4)c3c2)c1 [TCMDC-138902],75.33
10,CCN1CCN(CCCNc2c3ccccc3nc3ccccc23)CC1 [TCMDC-137546],84.24
11,O=C(Nc1ccc(OC2CCN(Cc3ccccc3)C2)c(Cl)c1)c1ccsc1 (stereo not drawn) [TCMDC-133969],-1.877
12,COc1ccc2ccccc2c1CNCC1CCN(CC2CCCCC2)CC1 [TCMDC-141412],-44.03
13,CCCCCCCc1ccc(-c2c(C)[nH]c(C)c(Cl)c2=O)cn1 [TCMDC-135816],34.89
14,COCCNCc1cccc(-c2cccc(CN(C(=O)Nc3ccccc3)C3CCN(Cc4ccccc4)CC3)c2)c1 [TCMDC-140586],56.29
15,O=[N+]([O-])c1cccc(CNC2CCN(Cc3ccc(Cl)c(Cl)c3)CC2)c1 [TCMDC-141200],48.14
16,COc1ccc(NC(=O)Nc2nc3ccccc3s2)cc1N1CCN(C)CC1 [TCMDC-139872],-6.741
17,CN1CCc2cc(CN3CC4(C)CC3CC(C)(C)C4)c(O)cc2C(c2ccccc2)C1 (stereo not drawn) [TCMDC-131903],-50.67
18,CN1CCC(C(=O)Nc2ccc(-c3cccc(-c4nc5ccc(C(F)(F)F)cc5[nH]4)c3)cc2)CC1 [TCMDC-132188],-24.87
19,CC1CN(c2ccc(NC(=O)c3ccc(F)cc3)cc2)CCN1Cc1cccc(F)c1 (stereo not drawn) [TCMDC-135016],10.14
20,Cc1cccc(-c2nn(-c3ccccc3)c3[nH]c(=O)c(CN4CCSCC4)cc23)c1 [TCMDC-124897],84.44
21,N#Cc1cccc(C(=O)Nc2cccc(-c3ccc(CN4CCC(O)CC4)cc3)c2)c1 [TCMDC-132652],-17.85

row,SMILES,% Inhibition [%]
1,Nc1nccc2ccc(-c3ccc4nccn4c3)cc12 [TCMDC-133425],49.74
2,Cn1nc(C(F)(F)F)c(-c2ccc(Br)cc2)c1NC(=O)Cc1ccccc1F [TCMDC-123792],91.27
3,COc1cccc(CNC[C@@H](O)[C@H](Cc2ccccc2)NC(=O)c2cc3c4c(c2)c(C(C)C)cn4CCS(=O)(=O)N3C)c1 [TCMDC-135536],25
4,CS(=O)(=O)N(c1ccccc1)c1cc(C(=O)N[C@@H](Cc2ccccc2)[C@H](O)CNC2CC2)cc(N2CCCC2=O)c1 [TCMDC-138891],19.46
5,CCC(CO)NCC(O)Cn1c2ccc(Br)cc2c2cc(Br)ccc21 (stereo not drawn) [TCMDC-125710],27.72
6,COc1cccc(CCc2c(CCNCCCCCCNCCc3ccccc3)ccc(OC)c2OC)c1 [TCMDC-132105],111.5
7,Cc1cc(=O)c(-c2ccc(Sc3ccc(Cl)cc3)cc2)c(C)[nH]1 [TCMDC-137403],33.38
8,CCc1nnc2sc(-c3cccc(NC(=O)c4ccc(C)c([N+](=O)[O-])c4)c3)nn12 [TCMDC-125124],-17.45
9,CC(=O)c1c(C)[nH]c(C(=O)Nc2ccc(-c3nc4ccc(C)cc4s3)cc2)c1C [TCMDC-124493],55.35
10,Cc1cc(N2CC=CCC2)nc(/N=C(\N)Nc2ccc(Cl)cc2)n1 [TCMDC-131240],30.94
11,CCOCCCNc1nc2cc(OC)c(OC)cc2c2nc(-c3ccccc3)nn12 [TCMDC-124406],-8.61
12,COc1cc2nc(N3CCC(CNC(=O)c4ccc(-c5ccc(C(F)(F)F)cc5)cc4)CC3)nc(N)c2cc1OC [TCMDC-138716],114.6
13,Cc1nc(-c2ccc(-c3ccc(NC(=O)c4coc5ccc(N6CC(C)NC(C)C6)cc45)cc3)c(C)c2)no1 (stereo not drawn) [TCMDC-141309],-4.933
14,CCn1c(-c2nonc2N)nc2c(-c3cccc(NC(=O)Nc4cccc(OC)c4)c3)ncc(OCCCN)c21 [TCMDC-136180],96.94
15,CN1CCN(CC2(Nc3nccc(NCCc4cn(C)c5ccccc45)n3)CCCCC2)CC1 [TCMDC-135122],114.3
16,Cc1cc(NC2CCN(Cc3ccccc3)CC2)nc(NCCCCc2ccccc2)n1 [TCMDC-138304],79.92
17,CCN(CCCNc1nc(=S)[nH]c2cc(OC)c(OC)cc12)c1ccccc1 [TCMDC-124446],83.33
18,CC(C)N1CCC(N(Cc2ccc(-c3ccc(C(F)(F)F)cc3)cc2)C(=O)Cn2c(SCc3cccc(F)c3F)cc(=O)c3c2CCC3)CC1 [TCMDC-141320],98.3
19,O=C(NCC1CCCCC1)c1cc(=O)c2ccccc2o1 [TCMDC-123621],8.117
20,OCC1CCN(Cc2ccc(-c3cccc(-c4nc5ccc(F)cc5[nH]4)c3)cc2)CC1 [TCMDC-133121],70.65
21,NC1CCN(c2nc(NCCCc3ccc(O)cc3)nc(NCc3cccc4ccccc34)n2)CC1 [TCMDC-133393],0.2406
